Compound activity: PubChem, several laboratories
Only some compounds are listed: those with a hit (about 1.3% of all), similar ones and a draw of the others.
GALR2 ag: agonists of human galanin receptor 2 (GALR2) | AID 803 | activation, % (test concentration not listed) | hit rate 0.48% among 140,000 | O43603 | GALR2-expressing cells, agonist activation read-out; in the data active = activation above about 5%, passing the limit was not always enough;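 also: 0% = vehicle buffer wells and 100% = reference agonist at full effect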
Target sequence (O43603 whole entry, looked up): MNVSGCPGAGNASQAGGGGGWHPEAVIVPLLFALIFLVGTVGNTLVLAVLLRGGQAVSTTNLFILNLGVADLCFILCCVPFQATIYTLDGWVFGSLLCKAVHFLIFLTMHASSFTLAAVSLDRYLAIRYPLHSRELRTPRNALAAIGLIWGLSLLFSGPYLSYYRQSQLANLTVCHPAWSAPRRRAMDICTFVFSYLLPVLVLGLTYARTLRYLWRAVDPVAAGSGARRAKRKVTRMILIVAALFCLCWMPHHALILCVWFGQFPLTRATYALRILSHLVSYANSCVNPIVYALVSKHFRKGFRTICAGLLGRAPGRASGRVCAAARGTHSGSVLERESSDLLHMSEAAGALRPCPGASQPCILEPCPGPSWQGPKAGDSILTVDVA
S1P2 antag: blocks the human S1P2 receptor. O95136. cell-based S1P2 antagonist assay, inhibition at 5 uM. inhibition, % at 5 µM. hit rate 0.21% among 97,000. AID 736; in the data active = inhibition above about 45%;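 also: CRE beta-lactamase reporter cells expressing human S1P2 stimulated with S1P; 0% = agonist at EC80 alone and 100% = agonist plus reference antagonist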
Phagocyt inh: macrophage phagocytosis inhibition. J774A.1 macrophage IgG-bead phagocytosis, imaging. inhibition, % at 5 µM. hit rate 0.07% among 110,000. AID 1029;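 active = inhibition above the mean of the plate negative controls plus 5 SD, cut at about 13% in these data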;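 also: phagocytic index as fraction of beads internalized from green versus red external bead signal; plate controls were DMSO negative control for no effect and cytochalasin-D positive control for full effect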
S1P2 ag: agonists of human S1P2 receptor. O95136. S1P2-expressing cell line, agonist reporter read-out. activation, % at 4.5 µM. hit rate 0.46% among 97,000; in the data active = activation above about 16%;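 also: 0% = vehicle low control and 100% = maximal reference agonist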
GALR2 blocker: GALR2 (human) receptor antagonism; GALR2-expressing cells, antagonist mode; inhibition, % at 4 µM; hit rate 0.39% among 140,000; in the data active = inhibition above about 27%;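 also: cells stimulated with galanin 1-16 at roughly its EC80; 0% = agonist challenge control and 100% = basal control without agonist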
Candida biofilm: kills Candida albicans biofilms; C. albicans biofilm + clotrimazole, Alamar Blue; inhibition, % at 6 µM; hit rate 0.14% among 85,000;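 active = inhibition above 20%; inactive = inhibition below 20%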;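 also: preformed 24 hr biofilms exposed to compound for 48 hr; 0% = biofilm without compound and 100% = blank killed by clotrimazole plus chlorhexidine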
GALR2 agon conf: GALR2 (human) agonism confirmed. activation, % at 5.6 µM. hit rate 10% among 460. GALR2-expressing cells, agonist activation. shares compounds with GALR2 ag. AID 864; in the data active = activation above about 8.4%;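 also: 0% = buffer-only vehicle wells and 100% = full reference agonist response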
BLA act counter: beta-lactamase activation, GALR2 counterscreen; hit rate 10% among 460; activation, % at 5.6 µM; CHO NFAT-bla reporter, beta-lactamase FRET activation; shares compounds with GALR2 ag; AID 865;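 active = activation above the screen-wide mean activation plus 3 SD, cut at about 8% in these data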;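 also: 0% = DMSO with PBS wells and 100% = thapsigargin positive control wells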
* marks the source's active call; other numbers are inactive results; / = no result given.

SMILES | GALR2 ag | S1P2 antag | Phagocyt inh | S1P2 ag | GALR2 blocker | Candida biofilm | GALR2 agon conf | BLA act counter
Cc1ccc2nc3c(cc(C(=O)NCC4CCCO4)c(=N)n3CCCOC(C)C)c(=O)n2c1 (stereo not drawn) | 10 | -5 | -1 | 5 | -12 | 2 | 1 | 3
CCOC(=O)Cc1csc(NC(=O)CSc2ncnc3c2cnn3-c2ccc(OC)cc2)n1 | 12* | -1 | 3 | -5 | 2 | 5 | 0 | -2
CCCCN1C(=O)C(O)=C(C(C)=O)C1c1ccccc1 (stereo not drawn) | 172* | 3 | -1 | -5 | -13 | 4 | -1 | -3
CCOC(=O)c1c(C)[nH]c(C)c1C(=O)CN1C(=O)NC(CC(C)C)C1=O (stereo not drawn) | 0 | 9 | -1 | -6 | -8 | 3 | / | /
O=C(NC(=S)Nc1ccc(NC(=O)c2cccs2)cc1)c1cc2ccccc2o1 | 11* | / | 8 | / | 4 | / | 3 | 2
Cn1nnnc1SCC(=O)NC(=O)Cc1ccccc1 | -1 | 13 | -1 | -2 | -8 | 2 | / | /
CCN1CCN(CCCNC(=O)c2csc3c2CCCCC3)CC1 | -4 | 14 | -1 | -10 | -3 | 3 | / | /
COC(=O)c1ccc(-n2nnnc2SC)cc1 | 15* | 9 | -1 | -5 | 12 | 4 | 0 | 2
NS(=O)(=O)c1ccc(N2N=C(c3ccccc3)CC2c2ccc(F)cc2)cc1 (stereo not drawn) | 20* | -6 | 0 | 5 | -10 | / | 5 | 11*
Cn1c(=O)[nH]c(=O)c2c1nc(N1CCNCC1)n2Cc1cccc2ccccc12 | 15* | -6 | 2 | -4 | 5 | 8 | 0 | -1
O=C(/C=C/c1ccco1)Nc1sc2c(c1C(=O)O)CCC2 | -1 | 23 | 1 | 1 | 0 | / | / | /
O=c1c(Cl)c(N/N=C/c2ccc(Cl)cc2)cnn1-c1ccccc1 | 2 | / | -9 | / | -5 | / | / | /
COCCNC(=O)CCc1c(C)nc2c(-c3ccc(F)cc3)c(C)nn2c1C | 42* | 4 | -1 | -3 | -11 | 2 | 0 | -1
O=C(CSCc1ccc(Cl)cc1)NCC1CCCO1 (stereo not drawn) | -2 | 11 | 1 | 2 | -9 | 3 | / | /
Cc1ccc(-c2cc(C(F)F)nc(NCc3cccs3)n2)cc1 | 0 | / | -7 | / | -2 | / | / | /
CCOC(=O)Nc1ccc2c(c1)N(C(=O)CN1CCN(C)CC1)c1ccccc1S2 | -1 | -5 | -1 | 2 | 1 | / | / | /
CCOc1ccc(NC(=S)N2CCC(C(O)(c3ccccc3)c3ccccc3)CC2)cc1 | -1 | / | -3 | / | 7 | / | / | /
Cc1ccc(S(=O)(=O)N(CC(=O)N2CCOCC2)CC(=O)N2CCOCC2)cc1 | -2 | 3 | / | -3 | 0 | 9 | / | /
O=C(Nc1ccc(Br)c2cccnc12)c1ccc(Cn2cc(Cl)cn2)o1 | -2 | / | -9 | / | 6 | 5 | / | /
COc1ccc(-c2nnc(SCC(=O)NC(=O)NCc3ccccc3)o2)cc1 | -3 | -13 | -2 | -2 | 1 | 4 | / | /
O=C(CSc1nnnn1-c1cccc(Cl)c1)Nc1ccc2c(c1)CCC2 | 8.8* | / | -1 | / | -3 | / | 6 | 6
Fc1c(F)c(C(F)(F)F)c(F)c(F)c1N/N=C\c1cccs1 | 31* | 5 | -1 | 0 | 1 | 4 | 7 | 6
CCOc1cc(/C=C/c2ccc3cccc([N+](=O)[O-])c3n2)ccc1O | 1 | / | -12 | / | -10 | / | / | /
c1coc(CN(Cc2ccco2)c2ncnc3c2oc2ccccc23)c1 | 9 | -24 | / | -2 | 8 | 3 | 0 | -2
CCSc1nnc([C@H](Cc2ccccc2)NC(=O)OC(C)(C)C)o1 | 0 | -3 | 1 | -4 | -3 | 4 | / | /
SMILES | GALR2 ag | S1P2 antag | Phagocyt inh | S1P2 ag | GALR2 blocker | Candida biofilm | GALR2 agon conf | BLA act counter
CCN(CC)c1ccc2c(c1)oc(=O)c1c(Cl)cc(=O)oc12 | 20* | 19 | 2 | 14 | -2 | 2 | 6 | 12*
O=C(c1cc2ccccc2o1)n1nnc2ccccc21 | 0 | 8 | -1 | -4 | 1 | 4 | / | /
Cc1ccc(C)c(NC(=O)CSc2nnc([C@@H]3CCCN3C(=O)OC(C)(C)C)o2)c1 | 0 | 12 | -1 | -5 | -9 | 7 | / | /
CC(C)Cn1c(N)c(C(=O)COC(=O)c2ccc3c(c2)OCCO3)c(=O)n(C)c1=O | 0 | 20 | / | -2 | 7 | 6 | / | /
C=CCOc1ccc(C2/C(=C(\O)c3ccc(F)cc3)C(=O)C(=O)N2CCCN(C)C)cc1 (stereo not drawn) | 8.3* | 6 | -1 | -10 | 7 | 6 | 0 | 0
Cc1cccc2c(=O)c(C(=O)N3CCCCCC3)c[nH]c12 | -2 | 4 | 0 | 1 | -16 | 7 | / | /
Cc1cc(C)n2nc(Cc3ccccc3)nc2n1 | -1 | -11 | 2 | 2 | -10 | / | / | /
COc1ccc(CCN2CCC(Nc3nc4ccccc4n3Cc3ccc(F)cc3)CC2)cc1 | 25* | / | / | / | 2 | 9 | 18* | 3
COC(=O)COC(=O)c1ccc(-n2nnnc2SC)cc1 | -2 | 25 | 1 | -3 | 5 | 4 | / | /
O=C(Nc1ccc(Cl)cc1)OCCn1nnnc1C(c1ccccc1)N1CCOCC1 (stereo not drawn) | 0 | -3 | 4 | -9 | 2 | / | / | /
CCc1nc2c(cnn2-c2ccc(F)cc2)c(=O)n1-c1ccc(N2CCC(C)CC2)cc1 | 0 | -1 | 0 | -4 | -16 | 3 | / | /
O=C(Nc1cccc(O)c1)C(Cc1ccccc1)N1C(=O)c2cccc3cccc(c23)C1=O (stereo not drawn) | 10* | / | -10 | / | -2 | / | 5 | 1
CCOC(=O)N1CCN(C(=O)c2ccc3c(=O)n(CCc4ccccc4)c(=S)[nH]c3c2)CC1 | 11 | 7 | / | -4 | -12 | 2 | 0 | 0
CCN(CC(=O)NC1CCS(=O)(=O)C1)S(=O)(=O)c1ccc(F)cc1 (stereo not drawn) | 0 | / | -6 | / | 2 | / | / | /
CCCn1nc(NC(=O)c2cccs2)c2cc3cc(OC)ccc3nc21 | 9 | -16 | 3 | 5 | -12 | / | 1 | 2
Cc1c(C)c2ccc(OS(C)(=O)=O)cc2oc1=O | -1 | / | -2 | / | 3 | / | / | /
O=C1[C@@H]2Cc3c([nH]c4ccccc34)[C@@H](c3ccccc3)N2C(=O)[C@@H]2Cc3c([nH]c4ccccc34)[C@@H](c3ccccc3)N12 | -1 | / | / | / | 14 | / | / | /
Cc1cc(=O)oc2c3c4c(cc12)OCCN4CCC3 | 15* | -9 | / | 5 | 18 | 5 | 1 | 3
